# Results filed as inconclusive are left out. Values without a mark were called inactive. The source made the active and inactive calls. Unless noted, the call rests on the fitted dose curve; in most records, active means well fitted curve in the direction sought with a large enough effect in the repeat runs; inconclusive means weak or mixed curves; inactive means no such curve, though single readings can be large; an effect the other way counts as inactive or inconclusive.
# Molecular target: Estrogen receptor (Homo sapiens) (UniProt P03372)
# Sequence (P03372 whole entry, looked up): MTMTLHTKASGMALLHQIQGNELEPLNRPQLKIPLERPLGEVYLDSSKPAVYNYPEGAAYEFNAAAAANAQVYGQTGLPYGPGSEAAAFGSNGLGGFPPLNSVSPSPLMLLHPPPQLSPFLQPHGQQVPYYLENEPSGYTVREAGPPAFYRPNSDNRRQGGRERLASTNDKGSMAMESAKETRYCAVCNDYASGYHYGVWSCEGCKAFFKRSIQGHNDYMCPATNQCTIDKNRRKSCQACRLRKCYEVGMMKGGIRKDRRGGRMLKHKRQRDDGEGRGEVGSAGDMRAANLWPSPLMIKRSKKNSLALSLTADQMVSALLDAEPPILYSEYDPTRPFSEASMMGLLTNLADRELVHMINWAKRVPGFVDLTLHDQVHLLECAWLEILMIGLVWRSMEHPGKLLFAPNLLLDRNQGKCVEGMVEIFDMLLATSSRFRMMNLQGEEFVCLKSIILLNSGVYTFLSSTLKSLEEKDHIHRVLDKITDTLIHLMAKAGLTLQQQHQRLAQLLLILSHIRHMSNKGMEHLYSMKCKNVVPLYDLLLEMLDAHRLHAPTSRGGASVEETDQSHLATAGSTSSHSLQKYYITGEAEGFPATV
# Experiment: qHTS assay to identify small molecule agonists of the estrogen receptor alpha (ER-alpha) signaling pathway using the BG1 cell line (AID 743079); further: nearly all actives have a fitted effect of over 20% in size
# Conditions: BG1Luc4E2 cells, ERE-luciferase agonist, 22 h; at 70.3 µM (top of the series)
# On the % scale 0 is the no-effect control and ±100 the full control effect.
row,SMILES,activation
1,CC[C@H](N)c1ccccc1,0.171%
2,CCOC(=O)c1ncn2c1CN(C)C(=O)c1c(I)cccc1-2,-3.09%
3,CCN[C@@H](C)Cc1cccc(C(F)(F)F)c1,-18%
4,CCN(CC)CCOC(=O)C(O)(c1ccccc1)c1ccccc1,1.82%
5,CCNc1nc(NCC)nc(SC)n1,-15.9%
6,OCC(Cl)CCl (configuration not stated),3.3%
7,C=C(C)[C@H]1CN[C@H](C(=O)O)[C@H]1CC(=O)O,2.22%
8,CCN(CC)C1CCCCC1,6.19%
9,CCOP(=S)(OCC)SCCl,9.52%
10,COc1ccccc1OC,21.9%
11,Clc1nc(Cl)nc(Nc2ccccc2Cl)n1,9.21%
12,O=P(O)(O)c1ccccc1,0.284%
13,Clc1ccc(C(Cl)(Cl)Cl)cn1,-9.37%
14,NCCOS(=O)(=O)O,-1.11%
15,CN=CNc1ccc(C)cc1C,15.7%

# Same assay, conditions: BG1Luc4E2 cells, ERE-luciferase agonist, 22 h; at 95 µM (top of the series)
row,SMILES,activation
1,CCN[C@@H](C)Cc1ccccc1,0.895%
2,CC(C)(C)C(=O)Cl,-4.71%
3,CCCCOC(C)=O,-9.13%
4,CC[C@H](O)C(C[C@H](C)N(C)C)(c1ccccc1)c1ccccc1,-12.1%
5,O=C(Cl)c1ccccc1,1.6%
6,BrCC1CO1 (configuration not stated),8.58%

# System: not listed separately
# Experiment: qHTS assay to identify small molecule antagonists of the estrogen receptor alpha (ER-alpha) signaling pathway using the BG1 cell line (AID 743080; calls by dose curve;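 further: BG1 cells stimulated with 17beta-estradiol alongside compound; nearly all actives have a fitted effect of over 25% in size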)
# Conditions: BG1Luc4E2 ERE-luciferase antagonist mode, luminescence; series mostly up to 70.3 µM; activity change, negative = inhibition: at the top concentration
# Outline: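 BG1Luc4E2, endogenous ER-alpha, 4xERE-luc; 5 d charcoal-stripped FBS, phenol red free; 24 h plating; cpd + 17beta-estradiol 21.5 h, 37 C/5% CO2; CellTiter-Fluor viability 30 min, then ONE-Glo luciferase 30 min RT.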
SMILES,"activity change, negative = inhibition",Potency
CC[C@H](N)c1ccccc1,10.4%,–
CCOC(=O)c1ncn2c1CN(C)C(=O)c1c(I)cccc1-2,-2.11%,–
CCN[C@@H](C)Cc1cccc(C(F)(F)F)c1,-6.73%,–
CCN(CC)CCOC(=O)C(O)(c1ccccc1)c1ccccc1,-0.331%,–
CCNc1nc(NCC)nc(SC)n1,-4.88%,–
CCNc1nc(Cl)nc(NC(C)(C)C)n1,7.15%,–
OCC(Cl)CCl (configuration not stated),0.253%,–
CCN[C@@H](C)Cc1ccccc1,-9.46% [at 95 µM],–
CCOC(=O)CC(SP(=S)(OC)OC)C(=O)OCC (configuration not stated),–,inactive
C=C(C)[C@H]1CN[C@H](C(=O)O)[C@H]1CC(=O)O,-3.29%,–
CC(C)(C)C(=O)Cl,0.896% [at 95 µM],–
CCCCOC(C)=O,-7.06% [at 95 µM],–
CCN(CC)C1CCCCC1,-7.11%,–
CCOP(=S)(OCC)SCCl,-10.3%,–
COc1ccccc1OC,6.7%,–
Clc1nc(Cl)nc(Nc2ccccc2Cl)n1,3.85%,–
CCOP(=S)(OCC)Oc1ccc(Cl)cc1Cl,8.76%,–
O=P(O)(O)c1ccccc1,9.18%,–
CC[C@H](O)C(C[C@H](C)N(C)C)(c1ccccc1)c1ccccc1,3.15% [at 95 µM],–
O=C(Cl)c1ccccc1,-0.287% [at 95 µM],–
BrCC1CO1 (configuration not stated),15.2% [at 95 µM],–
NCCOS(=O)(=O)O,8.68%,–
CN(C)C1CCCCC1,5.16%,–
CN=CNc1ccc(C)cc1C,8.55%,–

# System: not listed separately
# Experiment: qHTS assay to identify small molecule antagonists of the estrogen receptor alpha (ER-alpha) signaling pathway using the BG1 cell line - cell viability counter screen (AID 743081);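 further: compound given together with 17beta-estradiol as the ER stimulus; nearly all actives have a fitted effect of over 45% in size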
# Conditions: BG1Luc4E2 viability, CellTiter-Fluor, 22 h; series mostly up to 70.3 µM; activity change, negative = cytotoxicity: at the top concentration
SMILES,"activity change, negative = cytotoxicity",Potency
ClCCCCl,-0.591% [at 95 µM],–
CC[C@H](N)c1ccccc1,-1.09%,–
COC(=O)[C@@H](N)CCCN/C(N)=N/[N+](=O)[O-],14.7%,–
CCOC(=O)c1ncn2c1CN(C)C(=O)c1c(I)cccc1-2,14.6%,–
CCN[C@@H](C)Cc1cccc(C(F)(F)F)c1,-9.76%,–
CCN(CC)CCOC(=O)C(O)(c1ccccc1)c1ccccc1,19.3%,–
BrCCc1ccccc1,-6% [at 95 µM],–
CCC(=O)OC1(c2ccccc2)CCN(C)CC1,-20.4% [at 95 µM],–
C[C@@H](N)[C@@H](O)c1ccccc1,-2.72% [at 32.5 µM],–
CCNc1nc(NCC)nc(SC)n1,11.5%,–
CCNc1nc(Cl)nc(NC(C)(C)C)n1,14.3%,–
CCOC(=O)N(C)N=O,4.17%,–
OCC(Cl)CCl (configuration not stated),10.2%,–
CCCOc1nn(C(=O)NS(=O)(=O)c2ccccc2C(=O)OC)c(=O)n1C,-0.26%,–
CCN[C@@H](C)Cc1ccccc1,1.66% [at 95 µM],–
ClCCCCCCCl,13.6%,–
CCOC(=O)CC(SP(=S)(OC)OC)C(=O)OCC (configuration not stated),–,inactive
C=C(C)[C@H]1CN[C@H](C(=O)O)[C@H]1CC(=O)O,9.87%,–
CC(C)(C)C(=O)Cl,1.38% [at 95 µM],–
CCCCOC(C)=O,-1.39% [at 95 µM],–

SMILES,"activity change, negative = cytotoxicity",Potency
CNC(=O)Oc1cc(C)c(N(C)C)c(C)c1,-16.1%,–
CCN(CC)C1CCCCC1,13.5%,–
O=S1(=O)OCCO1,2.28% [at 95 µM],–
CCOP(=S)(OCC)SCCl,5.2%,–
COc1ccccc1OC,-2.37%,–
Clc1nc(Cl)nc(Nc2ccccc2Cl)n1,4.04%,–
CN1COCN(Cc2cnc(Cl)s2)/C1=N\[N+](=O)[O-],14.1%,–
CCOP(=S)(OCC)Oc1ccc(Cl)cc1Cl,-3.96%,–
CCC1(c2ccccc2)C(=O)N(COC)C(=O)N(COC)C1=O,6.47%,–
O=P(O)(O)c1ccccc1,14.2%,–
N#CC(Br)(Br)C(N)=O,-1.51%,–
CCCCS(=O)(=O)Cl,10.6%,–
CC[C@H](O)C(C[C@H](C)N(C)C)(c1ccccc1)c1ccccc1,11.8% [at 95 µM],–
Clc1ccc(C(Cl)(Cl)Cl)cn1,10.8%,–
O=C(Cl)c1ccccc1,10% [at 95 µM],–
BrCC1CO1 (configuration not stated),10.5% [at 95 µM],–
NCCOS(=O)(=O)O,5.5%,–
CN(C)C1CCCCC1,7.41%,–
CN=CNc1ccc(C)cc1C,-4.26%,–

# Molecular target: Aromatase (Homo sapiens) (UniProt P11511)
# Sequence (P11511 whole entry, looked up): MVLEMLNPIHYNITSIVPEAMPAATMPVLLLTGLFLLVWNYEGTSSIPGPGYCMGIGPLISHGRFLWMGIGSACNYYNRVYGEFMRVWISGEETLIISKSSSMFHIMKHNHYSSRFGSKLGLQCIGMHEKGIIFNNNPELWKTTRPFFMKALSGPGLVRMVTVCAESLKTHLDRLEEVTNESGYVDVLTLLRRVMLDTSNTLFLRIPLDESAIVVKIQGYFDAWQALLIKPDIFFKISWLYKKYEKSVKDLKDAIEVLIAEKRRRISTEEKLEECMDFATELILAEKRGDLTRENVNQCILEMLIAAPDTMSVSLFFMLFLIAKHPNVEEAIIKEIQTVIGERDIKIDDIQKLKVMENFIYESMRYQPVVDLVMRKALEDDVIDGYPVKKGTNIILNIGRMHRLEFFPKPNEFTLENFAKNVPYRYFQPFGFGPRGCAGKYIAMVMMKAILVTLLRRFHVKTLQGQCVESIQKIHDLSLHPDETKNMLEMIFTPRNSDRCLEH
# Experiment: qHTS assay to identify aromatase inhibitors (AID 743083); further: nearly all actives have a fitted effect of over 55% in size
# Conditions: MCF-7 aro ERE, testosterone-driven ERE luciferase, 24 h; series mostly up to 70.3 µM; activity, negative = inhibition: at the top concentration
SMILES,"activity, negative = inhibition",Potency
ClCCCCl,40.7% [at 95 µM],–
CC[C@H](N)c1ccccc1,5.06%,–
COC(=O)[C@@H](N)CCCN/C(N)=N/[N+](=O)[O-],-0.113%,–
CCOC(=O)c1ncn2c1CN(C)C(=O)c1c(I)cccc1-2,-11.7%,–
CCN[C@@H](C)Cc1cccc(C(F)(F)F)c1,-2.6%,–
CCN(CC)CCOC(=O)C(O)(c1ccccc1)c1ccccc1,-0.459%,–
BrCCc1ccccc1,10.4% [at 95 µM],–
CCC(=O)OC1(c2ccccc2)CCN(C)CC1,-0.767% [at 95 µM],–
C[C@@H](N)[C@@H](O)c1ccccc1,-2.33% [at 32.5 µM],–
CCNc1nc(NCC)nc(SC)n1,-1.82%,–
CCNc1nc(Cl)nc(NC(C)(C)C)n1,-10.8%,–
CCOC(=O)N(C)N=O,-2.91%,–
OCC(Cl)CCl (configuration not stated),1.41%,–
CCCOc1nn(C(=O)NS(=O)(=O)c2ccccc2C(=O)OC)c(=O)n1C,11.8%,–
CCN[C@@H](C)Cc1ccccc1,-1.84% [at 95 µM],–
ClCCCCCCCl,8.12%,–
CCOC(=O)CC(SP(=S)(OC)OC)C(=O)OCC (configuration not stated),–,inactive
C=C(C)[C@H]1CN[C@H](C(=O)O)[C@H]1CC(=O)O,-16%,–
CC(C)(C)C(=O)Cl,1.51% [at 95 µM],–

SMILES,"activity, negative = inhibition",Potency
CCCCOC(C)=O,4.46% [at 95 µM],–
CNC(=O)Oc1cc(C)c(N(C)C)c(C)c1,17.8%,–
CCN(CC)C1CCCCC1,18.1%,–
O=S1(=O)OCCO1,-5.86% [at 95 µM],–
COc1ccccc1OC,7.04%,–
Clc1nc(Cl)nc(Nc2ccccc2Cl)n1,11.2%,–
CN1COCN(Cc2cnc(Cl)s2)/C1=N\[N+](=O)[O-],14.2%,–
CCOP(=S)(OCC)Oc1ccc(Cl)cc1Cl,-11.3%,–
CCC1(c2ccccc2)C(=O)N(COC)C(=O)N(COC)C1=O,-4.89%,–
O=P(O)(O)c1ccccc1,-0.427%,–
CCOC1Oc2ccc(OS(C)(=O)=O)cc2C1(C)C (configuration not stated),-5.42%,–
CCCCS(=O)(=O)Cl,0.567%,–
CC[C@H](O)C(C[C@H](C)N(C)C)(c1ccccc1)c1ccccc1,-1.88% [at 95 µM],–
Clc1ccc(C(Cl)(Cl)Cl)cn1,-23%,–
O=C(Cl)c1ccccc1,-6.2% [at 95 µM],–
BrCC1CO1 (configuration not stated),11.8% [at 95 µM],–
NCCOS(=O)(=O)O,3.23%,–
CN(C)C1CCCCC1,9.64%,–
CN=CNc1ccc(C)cc1C,-0.167%,–

# — PubChem BioAssay (Tox21)
